Our source for the cell number values is the supplement of paper PMC7156485.

Structures can show the parent of a compound that is named as a salt. ± gives the standard deviation of the averaged measurements.
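Further: TDF denotes transformed human dermal fibroblasts of mesenchymal origin.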

The subject of this experiment is TDF. The experiment can be described thus: cell number relative to DMSO (% of DMSO); higher = more cells (less growth inhibition / toxicity). The note with it: concentration: 10 µM; 24 h. The method in brief: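 HCC1569 and TDF cells (800 per well, 384-well plates, RPMI with 10% FBS) were treated with compounds at 10 µM for 24 h at 37 °C, in triplicate. Cells were fixed in 3.7% formaldehyde and stained with a rabbit anti-H1.0 antibody, an AlexaFluor 647 secondary and DAPI; six fields per well were imaged at ×10. H1.0 nuclear intensity or cell number is expressed as percent of the plate DMSO control, taking the median of replicates. HCC1569 values were smoothed for positional effects.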
In turn, `CC1OC(Oc2c(-c3ccc(O)c(O)c3)oc3cc(O)cc(O)c3c2=O)C(O)C(O)C1O` (stereo not given) [Quercitrin] showed a cell number of 106.
On to `CC(N)C1CCC(C(=O)Nc2ccncc2)CC1.Cl.Cl.O` (stereo not given), for which the cell number is 104.
Then `CCCC(=O)O[C@]1(C(=O)CO)CC[C@H]2[C@@H]3CCC4=CC(=O)CC[C@]4(C)[C@H]3[C@@H](O)C[C@@]21C` [(11beta)-11,21-dihydroxy-3,20-dioxopregn-4-en-17-yl butyrate], with 106; and `COC(=O)c1c(C)[nH]c(C)c1C(=O)c1ccccc1Cc1ccccc1`, with 102; and `Br.Br.N=C(N)SCCc1ccc(CCSC(=N)N)cc1` [1,4-PBIT dihydrobromide], with 101.
The same measure for `CCCCCCCCCCC(=O)O` [Undecanoic acid]: 100; for `CCCCOC(=O)NS(=O)(=O)c1sc(CC(C)C)cc1-c1ccc(Cn2c(CC)nc3c(C)cc(C)nc32)cc1`: 106.
The same measure for `Cc1cc(CS(=O)(=O)c2ccccc2)cc(OCc2ccc(CN3CCC[C@@H]3CO)cc2)c1` [PF-543 hydrochloride]: 90.2; for `CN1CCN(CCCN2c3ccccc3Sc3ccc(C(F)(F)F)cc32)CC1.Cl.Cl` [Trifluoperazine dihydrochloride]: 108.
Consider `CC1=C(CC(=O)O)c2cc(F)ccc2C1=Cc1ccc(S(C)(=O)=O)cc1` [Sulindac sulfone], for which the cell number came out at 117.
The same measure for `COC1C=COC2(C)Oc3c(C)c(O)c4c(O)c(cc([O-])c4c3C2=O)NC(=O)C(C)=CC=CC(C)C(O)C(C)C(O)C(C)C(OC(C)=O)C1C.[Na+]` (stereo not given): 101; for `COC(=O)C1C(O)CCC2CN3CCc4c([nH]c5ccccc45)C3CC21` (stereo not given) [Corynanthine]: 94.3.
The same measure for `CC(N=C(NC#N)Nc1ccncc1)C(C)(C)C` (stereo not given) [Pinacidil]: 107 ± 6.8; for `Nc1nc(=O)c2ncn(COC(CO)CO)c2[nH]1` [Ganciclovir]: 99.6 ± 5.2.
Then `O=C(NCCO[N+](=O)[O-])c1cccnc1` [Nicorandil], with 96.3.
With `Cc1c(C)c2c(c(C)c1O)CCC(C)(C(=O)O)O2` (stereo not given) [Trolox], the cell number amounted to 101.
Then `CC[n+]1c(C=CN(C)c2ccccc2)n(-c2ccccc2)c2ccc(-c3nc4ccccc4s3)cc21.[I-]` [Akt Inhibitor IV], with 21.3.
Then `CC(=O)CC/C=C(\C)CC/C=C(\C)CC/C=C(\C)CCC=C(C)C`, with 96.2.
Then `O=c1[nH]ccc2c(S(=O)(=O)N3CCCNCC3)cccc12`, with 110; and `NC1CCCCC1N.O=C([O-])C(=O)[O-].[Pt+2]` (stereo not given) [Oxaliplatin], with 87.2 ± 18; and `CC(C)NCC(O)c1ccc(O)c(O)c1.O=C(O)C(O)C(O)C(=O)O` (stereo not drawn) [R(-)-Isoproterenol (+)-bitartrate], with 79.3.
On to `CCCCCC=CCC=CCCCCCCCCCC(=O)O` [Eicosadienoic acid], for which the cell number amounted to 92.6 ± 7.5.
The same measure for `CCCCCCCCCCCC=CCC=CCCCC(=O)O` [Eicosa-5,8-dienoic acid (20:2 n-12)]: 99.6; for `Cc1ccc(C)c(-c2cc(C(F)(F)F)nn2-c2ccc(S(N)(=O)=O)cc2)c1`: 96.8.
Compound `COc1ccc2[nH]cc(CCNC(C)=O)c2c1` [Melatonin] displayed a cell number of 99.5 ± 3.
As to `Cl.O.O=C(O)CN(CCN(CC(=O)O)Cc1ccccc1O)Cc1ccccc1O`, the cell number is 98.8.
`O=C1CSc2ccccc2N1Cc1cccc(C(F)(F)F)c1` [4-[3-(trifluoromethyl)benzyl]-2H-1,4-benzothiazin-3(4H)-one] returned a cell number of 106.
`CC(C)(C)c1nc2c3cc[nH]c(=O)c3c3cc(F)ccc3c2[nH]1` [JAK Inhibitor I] yielded a cell number of 99.5.
`CC1(C)NC(=O)N(c2ccc([N+](=O)[O-])c(C(F)(F)F)c2)C1=O` [Nilutamide] had a cell number of 91.
With `COc1c(N2CCNC(C)C2)c(F)cc2c(=O)c(C(=O)O)cn(C3CC3)c12` (stereo not given) [Gatifloxacin], the cell number is 107.
The same measure for `Cc1nc(C(=O)N2CCC[C@H]2Cc2nnc(-c3ccccc3)o2)c(-c2ccccc2F)s1`: 113.
The same measure for `Cc1ccc(NC(=O)c2ccc(CN3CCN(C)CC3)cc2)cc1Nc1nccc(-c2cccnc2)n1` [Imatinib]: 101.
Regarding `CC(C)=CCCC(C)=CCCC(C)=CCCC(C)=CCCC(C)=CCCC(C)=CCCC(C)=CCCC(C)=CCCC(C)=CCO` [Solanesol], the cell number came to 97.8.
The same measure for `COc1cc(C(=O)OC2CC(C)=CCCC(C)=CC(O)C2C(C)C)ccc1O` (stereo not given) [Tschimganidin]: 101; for `COc1cc(/C=C/C(=O)O)ccc1O` [Ferulic acid]: 97.3; for `CC(=O)N1CCN(C(=O)/C=C/c2ccc(Sc3ccccc3C(C)C)c([N+](=O)[O-])c2)CC1`: 86.4.
The same measure for `CC1CC2OC2C=CC=CC(=O)Cc2c(Cl)c(O)cc(O)c2C(=O)O1` (stereo not given) [Radicicol]: 15.9; for `CNC(=O)c1cc(Oc2ccc(NC(=O)Nc3ccc(Cl)c(C(F)(F)F)c3)cc2)ccn1` [Sorafenib]: 21.5.
The same measure for `COc1cc2ncnc(Nc3ccc(F)c(Cl)c3)c2cc1OCCCN1CCOCC1`: 101.
Turning to `NC1CONC1=O` (racemic) [DL-Cycloserine], the cell number amounted to 96.8.
